Measurements taken from PubChem BioAssay (NCATS).
Inconclusive results are not listed. Calls of active or inactive are those of the source. Calls follow the shape of the dose curve; as a rule, active = well fitted curve in the direction sought with a large enough effect; inconclusive = small, poorly fitted or top-dose-only effect, or another doubt; inactive = no such curve, though single readings can be large; an effect the other way counts as inactive or inconclusive.

Experiments:
[1] = BET inhibitor-based combinations targeting novel dependencies in MECOM-rearranged (r) AML: MV-4-11 cell line (AID 2202233); also: nearly all actives have a fitted effect of over 45% in size
Outline: (§1)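 Activity is given as area under the curve and as Z-AUC, mean-centred within each cell line. It comes from 11-point dose curves normalized to DMSO and empty wells. CellTiter-Glo luminescence was read after 48 hr drug exposure of 500 cells/well.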

[2] = BET inhibitor-based combinations targeting novel dependencies in MECOM-rearranged (r) AML: HNT-34 cell line (AID 2202234); also: nearly all actives have a fitted effect of over 35% in size
Outline: as §1

[3] = BET inhibitor-based combinations targeting novel dependencies in MECOM-rearranged (r) AML: UCSD-AML1 cell line (AID 2202235); also: nearly all actives have a fitted effect of over 40% in size
Outline: as §1

[4] = BET inhibitor-based combinations targeting novel dependencies in MECOM-rearranged (r) AML: AML-191 cell line (AID 2202236; also: nearly all actives have a fitted effect of over 35% in size)
Outline: (§2)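 Cells were plated at 500 per well and exposed to an 11-point dose series of each drug for 48 hr. Viability was measured by CellTiter-Glo luminescence, normalized to DMSO and empty-well controls, and summarized as AUC and per-cell-line Z-AUC.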

[5] = BET inhibitor-based combinations targeting novel dependencies in MECOM-rearranged (r) AML: OCI-AML3 cell line (AID 2202232); conditions: Potency: OCI-AML3 viability; also: nearly all actives have a fitted effect of over 35% in size
Outline: as §2

[6] = BET inhibitor-based combinations targeting novel dependencies in MECOM-rearranged (r) AML: AML-194 cell line (AID 2202237; also: nearly all actives have a fitted effect of over 40% in size)
Outline: as §2
Potency is read from the fitted curve at half-maximal effect.

Q: Which results are given for `CNC(=O)[C@@H](NC(=O)[C@H](CC(C)C)[C@H](O)C(=O)NO)C(C)(C)C`?
A: Potency [1]: 16.6 µM (active); Potency [2]: 14.8 µM (active); Potency [3]: inactive; Potency [4]: 20.9 µM (active)

Q: For `CC(C)n1cnc2c(NCCCCCCNC(=O)OC(C)(C)C)nc(NCCO)nc21`, which Potency [1] is on record?
A: 16.6 µM (active)

Q: Which Potency [5] does the source give for `C[C@H](NC(=O)C(=O)Nc1ccccc1C(C)(C)C)C(=O)N[C@@H](CC(=O)O)C(=O)COc1c(F)c(F)cc(F)c1F` here?
A: 10.5 µM (active)

Q: And the Potency [4]?
A: 20.9 µM (active)

Q: With `CCNc1cc(NC2CCC(O)CC2)nc(Nc2ccc3c(ccn3Cc3ccccc3)c2)n1` (stereo not drawn) as the molecule, how does the Potency [5] read?
A: inactive

Q: And the Potency [2]?
A: inactive

Q: What about the Potency [4] of the same molecule?
A: inactive

Q: With `COC(=O)C1=C(C)NC(c2ncc(F)cc2F)=N[C@@H]1c1ccc(F)cc1Cl` as the molecule, how does the Potency [5] read?
A: inactive

Q: And the Potency [3]?
A: inactive

Q: And the Potency [4]?
A: inactive

Q: And the Potency [6]?
A: inactive

Q: For `C[C@H]1CNC(=O)c2cnn3ccc(nc23)N[C@H](C)c2cc(F)ccc2O1`, which Potency [1] is on record?
A: 1.32 µM (active)

Q: And the Potency [2]?
A: 0.833 µM (active)

Q: And the Potency [3]?
A: 0.833 µM (active)

Q: Which results are given for `COc1cc(F)ccc1-c1ncnc(Nc2cccc(CS(C)(=N)=O)c2)n1` (stereo not drawn)?
A: Potency [5]: 0.934 µM (active); Potency [3]: 0.833 µM (active); Potency [4]: 0.662 µM (active); Potency [6]: 0.934 µM (active)

Q: For `CCN1C(=O)CNc2ncc(-c3ccc(-c4ncn[nH]4)nc3C)nc21`, which Potency [1] is on record?
A: 1.66 µM (active)

Q: And the Potency [2]?
A: 2.09 µM (active)

Q: What does the source list for `COc1ncc(Nc2ncc(C(C)N3CCN(S(C)(=O)=O)CC3)cc2-c2nc(C)nc(N)n2)cc1F` (stereo not drawn)?
A: Potency [5]: 0.662 µM (active); Potency [2]: inactive; Potency [6]: inactive

Q: With `COc1ccc(COc2ccc(Cc3cnc(N)nc3N)cc2OC)cc1` as the molecule, how does the Potency [1] read?
A: inactive

Q: With `CCc1ccc2nc(Nc3cc(Cc4ccccc4)nc(NC4CCC(O)CC4)n3)sc2c1` (stereo not drawn) as the molecule, how does the Potency [1] read?
A: 18.6 µM (active)

Q: Which Potency [5] does the source give for `Cc1onc(-c2ccccc2)c1-c1ccc(S(N)(=O)=O)cc1` here?
A: inactive

Q: What about the Potency [2] of the same molecule?
A: inactive

Q: And the Potency [6]?
A: inactive

Q: For `Cc1cccc(/C=N/Nc2cc(N3CCOCC3)nc(OCCc3ccccn3)n2)c1`, which Potency [1] is on record?
A: 7.42 µM (active)

Q: With `CC(=O)O/N=C1\C(=O)N(Cc2cc(Cl)ccc2Cl)c2ccc(Cl)cc21` as the molecule, how does the Potency [5] read?
A: 13.2 µM (active)

Q: What about the Potency [3] of the same molecule?
A: 8.33 µM (active)

Q: And the Potency [4]?
A: 2.35 µM (active)

Q: And the Potency [6]?
A: 2.63 µM (active)

Q: Which Potency [5] does the source give for `COC1=C(OC)C(=O)C(CCCCCCCCCCO)=C(C)C1=O` here?
A: 16.6 µM (active)

Q: And the Potency [4]?
A: 18.6 µM (active)

Q: What does the source list for `NS(=O)(=O)Oc1ccc2c3c(c(=O)oc2c1)CCCCC3`?
A: Potency [5]: inactive; Potency [3]: inactive; Potency [4]: inactive; Potency [6]: inactive

Q: With `NC(=O)c1cccc2c(NC(CN3CCC3)c3ccc(Cl)c(C(F)(F)F)c3)ncnc12` (stereo not drawn) as the molecule, how does the Potency [5] read?
A: 1.48 µM (active)

Q: What about the Potency [6] of the same molecule?
A: 16.6 µM (active)

Q: What does the source list for `[2H]c1nc(C)nc([2H])c1-c1cc(NC[C@@H](C)c2cccc3c(C(=O)NC)ccnc23)ncn1`?
A: Potency [1]: inactive; outcome [2]: inactive; Potency [3]: inactive

Q: With `CO[C@H]1/C=C/O[C@@]2(C)Oc3c(C)c(O)c4c(O)c(c(/C=N\N5CCN(C6CCCC6)CC5)c(O)c4c3C2=O)NC(=O)/C(C)=C\C=C\[C@H](C)[C@H](O)[C@@H](C)[C@@H](O)[C@@H](C)[C@H](OC(C)=O)[C@@H]1C` as the molecule, how does the Potency [1] read?
A: 23.5 µM (active)
